Laboratory results: PubChem BioAssay AID588726 (The Scripps Research Institute Molecular Screening Center, 2011)
About 8,200 (2.3%) of roughly 360,000 compounds were called active. The sample as a whole holds a higher share of actives than the screen did. A number with no mark means an inactive call. Cut-off read from the data, not from the text of the source: active = inhibition above about 27%; inactive = the rest.

The molecules below were run against Fructose-bisphosphate aldolase (Mycobacterium tuberculosis (strain ATCC 25618 / H37Rv)) (UniProt P9WQA3) (assay: M. tuberculosis aldolase activity blockers – biochemical, fluorescence, strain H37Rv, primary screen (AID 588726;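 note: 0% = vehicle and 100% = reference inhibitor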)). Details: purified M. tuberculosis FBA, fluorescence read-out, at 1 µM, stronger effect = higher value.
Sequence of Fructose-bisphosphate aldolase (Mycobacterium tuberculosis (strain ATCC 25618 / H37Rv)) (P9WQA3 whole entry, looked up): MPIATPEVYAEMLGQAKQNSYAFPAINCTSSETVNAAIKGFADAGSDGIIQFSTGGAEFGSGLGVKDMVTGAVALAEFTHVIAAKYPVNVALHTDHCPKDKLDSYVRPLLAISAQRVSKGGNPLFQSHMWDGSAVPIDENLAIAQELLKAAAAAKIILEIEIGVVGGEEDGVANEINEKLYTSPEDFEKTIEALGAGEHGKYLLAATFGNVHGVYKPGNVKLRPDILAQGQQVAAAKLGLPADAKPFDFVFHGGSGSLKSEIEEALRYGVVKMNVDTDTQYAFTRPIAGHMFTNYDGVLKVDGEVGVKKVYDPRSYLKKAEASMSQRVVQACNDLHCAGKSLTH
In the case of O=C(c1cc(-c2ccc(Cl)s2)nc2ccccc12)N1CCOCC1, the inhibition is reported as 93.6% (active). In the case of O=[N+]([O-])c1ccc2nc(-c3ccccn3)[nH]c2c1, the inhibition is reported as -3.65%. With CCOc1ccc(CCNC(=O)COC(=O)C2CCN(c3ccc(C(F)(F)F)cn3)CC2)cc1OCC the inhibition was 2.79%. In the case of O=C(c1cc(-c2ccco2)nc2ccccc12)N(Cc1nnc(-c2ccc(Cl)cc2)o1)C1CC1, the inhibition is reported as 46.8% (active). CCN(CC)C(=O)Oc1ccc(Br)cc1C(=O)Nc1ccc(F)c(Cl)c1 was tested, and the inhibition was -6.9%. In the case of O=C(Nc1ccc(-c2nnc(-c3ccccc3)o2)cc1)C1CCCO1 (stereo unspecified), the inhibition is reported as 61.2% (active). FC(F)Oc1ccccc1C1CC(c2ccc(Br)s2)Nc2ncnn21 (stereo unspecified) was tested, and the inhibition was 1.95%. For Cc1ccc(C2Nc3cccc4cccc(c34)N2)cc1, the inhibition was 49.3% (active). CCOc1ccc2nc(Nc3nc4ccc(NC(C)=O)cc4s3)sc2c1 was tested, and the inhibition was 44.8% (active). In the case of CCCNC(=O)c1c(N)n(-c2ccc(S(N)(=O)=O)cc2)c2nc3ccccc3nc12, the inhibition is reported as 102% (active). Work on COCCNC(=O)c1onc(CSc2cccc(C)c2)c1C(=O)O yielded an inhibition of 1.01%. CC1=C(C(=O)OC2CCCCC2)C(c2cccnc2)n2ncnc2N1 (stereo unspecified) showed an inhibition of 1.05%. In the case of CCOCCCNc1c(CC)c(C)c(C#N)c2nc3ccccc3n12, the inhibition is reported as 4.3%. For O=C1[C@@H](c2ccccc2)[C@@H](c2ccccc2)N1c1cccnc1, the inhibition was 4.74%. Work on CCOc1cc(C2C(C(=O)OC)=CN(C3CCCC3)C=C2C(=O)OC)cc(Br)c1O yielded an inhibition of 9.72%. Molecule CCOC(=O)c1ccc(CS(=O)c2ccc(Cl)cc2)o1 (stereo unspecified) has an inhibition of -0.81%. For Cc1cc(C(=O)OCC(=O)N2C(C)CCCC2C)c2ccccc2n1 (stereo unspecified), the inhibition was 6.33%. CCOC(=O)c1c(C)[nH]c(C(=O)NCCN2CCOCC2)c1C was tested, and the inhibition was 1.62%. For COC(=O)c1sc(N2CCN(Cc3ccccc3)CC2)nc1N, the inhibition was 1.57%. With Cc1cc(=O)oc2c(C)c(OC(C)C(=O)NC3CCN(Cc4ccccc4)CC3)ccc12 (stereo unspecified) the inhibition was 14.6%. Molecule CCn1ncc(C2=NOC(C(=O)N3CCN(c4ccccc4)CC3)C2)c1C (stereo unspecified) has an inhibition of 0.67%. For CN1CCC2(CC1)NC(=O)NC2=O, the inhibition was 0.25%. In the case of COc1ccc2c3c(c(=O)oc2c1OCC(=O)C(C)(C)C)CCCC3, the inhibition is reported as 63.3% (active). CC1CC(C)(C)CC2(C1)NC(=O)N(CC(=O)Nc1nccs1)C2=O (stereo unspecified) gave an inhibition of 1.81%. O=C(Nc1ncc2c(n1)CC(c1ccco1)CC2=O)c1ccc(Cl)cc1 (stereo unspecified) gave an inhibition of -1.48%. With CCOCCCNC(=O)C(NC(=O)c1ccccc1O)c1ccccc1 (stereo unspecified) the inhibition was 43.8% (active). For CCCC1OC23CCCCC2C(C#N)(C#N)C1(C#N)C(=N)O3 (stereo unspecified), the inhibition was 48.2% (active). With c1ccc(-c2cn3c(n2)CCc2ccc4cccnc4c2-3)cc1 the inhibition was 6.65%. For COc1ccccc1C(=O)NCC(=O)NCCSc1ccc(Br)cc1, the inhibition was -1.16%. COC(=O)C1=CO[C@@H](O[C@@H]2O[C@H](CO)[C@@H](O)[C@H](O)[C@H]2O)C2C1C[C@H](O)[C@@H]2C (stereo partly specified) gave an inhibition of -0.2%. With OC(c1nnc(-c2ccccc2)o1)c1cccs1 (stereo unspecified) the inhibition was -4.15%. COc1ccc(-c2cc(C(=O)NCCCN3CCOCC3)no2)cc1 gave an inhibition of 3.9%. With COc1cc(OC)c(C2=NOC(C(=O)Nc3c(C)n(C)n(-c4ccccc4)c3=O)C2)cc1Cl (stereo unspecified) the inhibition was -0.74%. CC(Oc1ccc2c(-c3ccccc3)cc(=O)oc2c1)C(=O)NC(Cc1c[nH]c2ccccc12)C(=O)O (stereo unspecified) gave an inhibition of -3.79%. O=C(NCc1ccccc1)c1onc(CSc2ccncc2)c1C(=O)NCc1ccccc1 gave an inhibition of 0.92%. NS(=O)(=O)c1cc(C(=O)OCC(=O)NNC(=O)c2ccccc2)ccc1Cl was tested, and the inhibition was -1.72%. With Cc1ccc(S(=O)(=O)N2CCN(C(=O)Cc3sc(C)nc3-c3ccc(F)cc3)CC2)c(C)c1 the inhibition was -0.33%. CC(=O)c1sc2nc(SCC(=O)N3CCCCC3)[nH]c(=O)c2c1C was tested, and the inhibition was 30.5% (active). In the case of CCCCn1c(N)c(N(CCOC)C(=O)CSCC(=O)Nc2cccc(C)c2)c(=O)[nH]c1=O, the inhibition is reported as -1.91%. CC(C)C(=O)Nc1oc(-c2ccccc2)cc1C#N gave an inhibition of 1.2%. In the case of CCCCCN1CC(O)=C(c2ccccc2)C1=N, the inhibition is reported as -3.67%. Molecule Cc1nnc(SCC(=O)Nc2ccc(S(=O)(=O)Nc3ccc(Cl)nn3)cc2)s1 has an inhibition of -1.39%. Molecule O=S(=O)(c1cccc(-c2nnc(SC(F)F)n2-c2ccccc2)c1)N1CCCCC1 has an inhibition of 5.7%. Molecule O=C(COc1ccccc1Cl)N1CCCCCCC1 has an inhibition of 3.37%. Molecule CC(CN1CCOCC1)OC(=O)c1ccc(C(C)(C)C)cc1 (stereo unspecified) has an inhibition of -5.4%. In the case of Cc1ccc2nc(-c3ccc(Br)cc3)cn2c1, the inhibition is reported as 4.66%. For Cc1ccc(S(=O)(=O)n2oc(=O)c(C3CCCCC3)c2N)cc1, the inhibition was -0.6%. CN1CCC[C@@H]1CCO[C@](C)(c1ccccc1)c1ccc(Cl)cc1 was tested, and the inhibition was -4.31%. Molecule Cn1ncc(N2CCN(S(=O)(=O)c3ccc(Br)cc3)CC2)c(Cl)c1=O has an inhibition of -2.21%. Work on CN1OC(COC(=O)c2ccc(Cl)cc2)CC1c1ccccc1 (stereo unspecified) yielded an inhibition of 0.19%. In the case of O=C(NCCCN1CCOCC1)c1cnn2c(-c3ccccc3)cc(-c3ccccc3)nc12, the inhibition is reported as 34.3% (active). In the case of COc1ccccc1CN1CC(C(=O)NCCc2cn[nH]c2)CCC1=O (stereo unspecified), the inhibition is reported as 3.36%. For Nc1ccc2nn(-c3ccc(Cl)cc3)nc2c1, the inhibition was 52.9% (active). Molecule Cc1ncoc1C(=O)N1CCCC(C(=O)c2ccc3c4c(cccc24)CC3)C1 (stereo unspecified) has an inhibition of 17.8%. With Cc1ccc(C)c(NC(=O)c2ccc(OC(=O)c3ccco3)cc2)c1 the inhibition was 3.01%. In the case of CN(C(=O)CSc1nnc(N)s1)c1c(N)n(Cc2ccccc2)c(=O)[nH]c1=O, the inhibition is reported as 1.14%. With C[C@H]1CN([C@@H](C)CO)C(=O)CCCn2cc(nn2)CO[C@@H]1CN(C)C(=O)Nc1ccccc1 the inhibition was 0.08%. Work on Cc1ccccc1NC(=O)Cn1c(=O)n(CC2CCCO2)c(=O)c2ccccc21 (stereo unspecified) yielded an inhibition of 2.56%. CCCS(=O)(=O)Nc1c(C(=O)O)[nH]c2ccccc12 was tested, and the inhibition was 38.6% (active). O=C1OCCN1C(=O)[C@H]1[C@H](c2ccccc2)C(c2ccc(F)cc2)=NN1c1ccccc1 showed an inhibition of 11%. Work on Nc1cccc(-c2cc(-c3ccccc3)nc(-c3cccc(N)c3)n2)c1 yielded an inhibition of 16.1%.
